# APEX1 inh: blocks human APE1 abasic DNA cleavage; recombinant APE1, TAMRA/BHQ-2 abasic DNA cleavage fluorescence; Potency, µM (titrated, usually from 65.8 µM), inactives show at the highest dose activity change, negative = inhibition, hits mostly inhibitors; hit rate 0.35% among 350,000;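 note: potency is the fitted concentration of half-maximal effect; plate controls were vehicle for no effect and reference inhibitor for full effect; nearly all actives have a fitted effect of over 55% in size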
#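 Enzyme (0.75 nM final) and test compound are incubated 15 min at room temperature before adding 50 nM quenched THF abasic-site duplex. Cleavage dequenches TAMRA, followed at 525/598 nm over three reads one minute apart.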
# PI5P4Ka inh: PI5P4K alpha (human) kinase inhibition | P48426 | PI5P4Kalpha enzyme, ADP-Glo luminescence, 60 min; stronger effect = lower value | max response, % | hit rate 1.2% among 330,000; active = max response of -50% or lower; inconclusive = between -30% and -50%; inactive = -30% or higher; note: value at the top dose of about 77 µM
#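 Single end-point luminescence (ADP-Glo) quantified ADP from PI5P4Kalpha turnover; ATP 5 microM final, 1 h at RT, 0.1% CHAPS and 0.28 mM EGTA in HEPES pH 7.4.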
# GCN5L2 inh: blocks human GCN5L2 histone acetyltransferase | Potency, µM (series often up to 58.9 µM), for the others: at the highest dose activity change, negative = inhibition, most hits filed as inhibitors | GCN5L2 HAT assay, ThioGlo1 CoA-SH fluorescence | AID 504327 | hit rate 0.21% among 390,000 | Q92830; note: potency is the fitted concentration of half-maximal effect
#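 Fluorescence readout, Ex340nm/Em540nm: ThioGlo1 (50uM final) reacts with free CoA thiol released as 20nM GCN5L2 acetylates H3(1-25) peptide (75uM) using acetyl-CoA (70uM). Compound and enzyme sat 15 min beforehand; 20 min room-temperature reaction.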
# FEN1 inh: human FEN1 inhibition; hit rate 0.35% among 390,000; P39748; Potency, µM (titrated, usually from 114 µM), for the others: top-dose activity change, negative = inhibition, most hits filed as inhibitors; Recombinant FEN1 flap cleavage, fluorescence, 15 min; note: potency is the fitted concentration of half-maximal effect; nearly all actives have a fitted effect of over 65% in size
#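 With each library titrated from low to high concentration, compounds met 10 nM FEN1 for 15 min at room temperature before 50 nM substrate was added; readings at 0 and 15 min fed four-parameter Hill curve fits.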
# RECQ1 inh: blocks DNA unwinding by human RECQ1 | P46063 | RECQ1 DNA unwinding, red fluorescence kinetic read | Potency, µM (series often up to 57.3 µM), for inactives: at the highest dose activity, negative = inhibition, most hits filed as inhibitors | hit rate 0.54% among 240,000;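 note: potency is the fitted concentration of half-maximal effect; plate controls were vehicle for no effect and no enzyme for full effect; nearly all actives have a fitted effect of over 30% in size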
# Target sequence (P46063 whole entry, looked up): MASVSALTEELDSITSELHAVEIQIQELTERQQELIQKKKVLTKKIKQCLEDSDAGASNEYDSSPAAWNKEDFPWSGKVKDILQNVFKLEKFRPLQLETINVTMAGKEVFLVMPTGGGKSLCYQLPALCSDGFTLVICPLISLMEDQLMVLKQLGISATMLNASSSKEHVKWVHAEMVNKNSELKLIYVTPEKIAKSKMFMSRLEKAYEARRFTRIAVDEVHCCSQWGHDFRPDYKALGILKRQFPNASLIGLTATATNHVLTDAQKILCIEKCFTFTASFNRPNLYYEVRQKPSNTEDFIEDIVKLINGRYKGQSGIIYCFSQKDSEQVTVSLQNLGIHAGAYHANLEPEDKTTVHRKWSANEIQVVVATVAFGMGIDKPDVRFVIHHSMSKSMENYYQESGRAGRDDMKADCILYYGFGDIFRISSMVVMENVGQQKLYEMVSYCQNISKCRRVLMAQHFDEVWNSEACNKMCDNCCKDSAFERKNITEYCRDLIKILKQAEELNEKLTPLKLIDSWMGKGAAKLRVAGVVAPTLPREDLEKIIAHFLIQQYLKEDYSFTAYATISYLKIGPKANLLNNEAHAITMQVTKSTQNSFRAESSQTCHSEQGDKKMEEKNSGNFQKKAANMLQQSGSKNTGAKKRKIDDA
#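 50 nM RECQ1T1 preincubated 15 min with compound in Tris pH 8.0 buffer with MgCl2, DTT, Tween-20 and 2.5 ug/ml poly(dI-dC); started with 200 nM TAMRA/BHQ-2 forked duplex and 2 mM ATP. Unwinding read as fluorescence (525/598 nm), two reads 2 h apart.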
# BLM helicase inh: blocks DNA unwinding by human BLM helicase; P54132; recombinant BLM DNA unwinding, fluorescence dequenching; Potency, µM (doses to about 56.1 µM), for inactives: at the top dose activity change, negative = inhibition, usual class: inhibitors; hit rate 0.2% among 350,000;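 note: potency is the fitted concentration of half-maximal effect; plate controls were vehicle for no effect and no enzyme for full effect; nearly all actives have a fitted effect of over 35% in size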
# An asterisk follows results filed as active; i = inactive; ? = inconclusive; . = no result shown; [ ] = dose if it differs, or a comment. A selection: hits, their analogues and other compounds. The true share with any hit is near 1.5%. Unless noted, calls come from the whole dose curve; as a rule, active = well fitted curve in the direction sought with a large enough effect; inconclusive = small, poorly fitted or top-dose-only effect, or another doubt; inactive = no such curve, though single readings can be large; an effect the other way counts as inactive or inconclusive. Unless noted, % is set by controls: 0 for no effect and ±100 for the full control effect.
SMILES,APEX1 inh,PI5P4Ka inh,GCN5L2 inh,FEN1 inh,RECQ1 inh,BLM helicase inh
CCOc1ccc(C(=O)NCCCCNC(=O)c2ccc(OCC)cc2)cc1,8.9%,2.0,35.5µM*,-2.2%,.,-11.4%
N#CC1=C(N)Oc2n[nH]c(-c3cccs3)c2C1c1ccccc1C(=O)O (stereo not drawn),-7.4%,-5.7,-6.2%,1.4%,-3.2%,-6.0%
C(=C\c1ccnc2ccccc12)/c1ccccc1,.,.,.,-6.6%,.,.
Cn1ccc2cc(S(=O)(=O)N3CCC(C(=O)NCCc4ccccc4)CC3)ccc21,.,.,15.3%,5.2%,.,0.1%
CCOC(=O)C1=C(O)/C(=C/c2ccc(OCC(=O)O)c(OC)c2)SC1=Nc1ccc(OCC)cc1,-2.5%,?,2.5%,-7.6%,-4.0%,-3.8%
COc1cccc([C@@H]2Oc3ccc(OC)cc3C(=O)[C@H]2OC(=O)NCCc2ccc(OC)c(OC)c2)c1,1.0%,.,.,.,-0.8%,-6.5%
CN1CC[C@H](c2c(O)cc(O)c3c(=O)cc(-c4ccccc4Cl)oc23)[C@@H](O)C1,.,.,.,-23.3%,.,.
CCC(=O)O[C@@H]1CC(=O)O[C@H](C)C/C=C/C=C/[C@H](O)[C@H](C)C[C@H](CC=O)[C@H](O[C@@H]2O[C@H](C)[C@@H](O[C@H]3C[C@@](C)(O)[C@@H](OC(=O)CC)[C@H](C)O3)[C@H](N(C)C)[C@H]2O)[C@H]1OC,-2.9%[21 µM],.,.,.,.,.
CCOC(=O)N(C(=O)c1ccccc1)c1ccccc1,.,.,.,-5.1%,.,.
Cc1ccc(C(=O)N/N=C\c2ccc(Br)o2)o1,-3.3%,.,2.51µM*,-4.5%,-1.2%,-0.9%
CN1CCCN=C1/C=C\c1cccs1,0.4%[21 µM],.,11.2µM*,.,-5.8%[25.9 µM],1.9%[21.4 µM]
O=C1CSC(=S)N1N=Cc1c[nH]c2ccc(Br)cc12,.,-6.7,.,.,.,.
c1cncc(CNc2nc(-c3ccoc3)nc3ccccc23)c1,0.4%,.,-16.7%,.,-19.8%,-13.8%
O=C(O)CCc1cc(I)c(O)c(I)c1,-0.9%,.,-2.9%,.,i,.
COc1cc(/C=C2\C(=O)NN(c3ccc(C)cc3)C2=O)cc([N+](=O)[O-])c1O,?,-53.8*,-8.8%,-4.8%,-13.2%,3.5%
CCC(=O)N1CCc2cc(Br)cc(S(=O)(=O)N3CCCC(C(=O)NCc4ccccc4)C3)c21 (stereo not drawn),.,.,-1.2%,79.4µM*,.,-5.3%
Cc1ccc(N=Nc2c(O)ccc3n[nH]nc23)cc1,-7.9%,-59.9*,-20.4%,0.4%,-5.8%,-5.1%
CCN(C(=O)CSc1nc(-c2ccccc2)no1)c1cccc(C)c1,.,.,-3.5%,-2.0%,.,-6.4%
Cc1c(C(=O)N/N=C/c2ccc(-c3ccccc3[N+](=O)[O-])o2)sc(N)c1C#N,1.3%,-52.7*,-4.6%,10.3%,-9.5%,7.94µM*
CCOC(=O)C1=C(C)N(CCCC(=O)O)C(=O)NC1c1ccccc1Cl (stereo not drawn),.,-88.5*,.,2.2%,.,.
O=C1c2cccc3cccc(c23)C(=O)C1(O)O,.,?,.,1µM*,.,.
COc1cc(/C=C(\C#N)C(=O)Nc2ccccn2)ccc1O,44.4%,-52.0*,-3.3%,7.6%,.,-2.1%
CN(C)CCNC(=O)c1cccc2[nH]c(-c3ccncc3)nc12,.,-2.8,.,44.7µM*,.,.
Cc1ccccc1-c1ccc(/C=C2/SC(N3CCOCC3)=NC2=O)o1,-2.9%,3.2,-9.6%,-4.3%,-3.6%,-1.7%
COc1ccccc1CNC(=O)COC(=O)c1cc(C)nc2ccccc12,6.2%,8.6,-1.7%,1.0%,.,.
SMILES,APEX1 inh,PI5P4Ka inh,GCN5L2 inh,FEN1 inh,RECQ1 inh,BLM helicase inh
O=C(Nc1cccc(S(=O)(=O)Nc2ccccc2F)c1)c1ccco1,3.3%,-4.7,-4.3%,3.8%,.,.
COc1cccc(CS(=O)(=O)c2nnnn2-c2ccccc2)c1,-0.3%,.,.,.,i,1.4%
NC(=O)c1cc[n+](CC2=C(C(=O)[O-])N3C(=O)[C@@H](NC(=O)Cc4cccs4)[C@H]3SC2)cc1,-2.8%[21 µM],.,.,.,.,.
Cc1ccnc2c(Cl)c(Cl)ccc12,.,.,.,-8.2%,.,.
C=C1C=C(C)n2ncc(C(=O)Nc3ccc(F)cc3F)c2N1,.,.,.,-3.8%,.,.
CSc1ccc(NC(=O)CSc2nc3[nH]c(=O)cc(O)c3s2)cc1,8.3%,-87.9*,?,?,.,.
CCCCN(C(=O)c1cccc(N2C(=O)c3ccccc3C2=O)c1)c1c(N)n(CC(C)C)c(=O)[nH]c1=O,-12.0%,2.9,1.1%,2.1%,.,.
CCCCCCCCCCCCCCCCCCc1ccc(C(=O)/C=C\C(=O)O)cc1,?,.,2.82µM*,.,2.5%,-7.9%
CCOc1cc(/C=C2\NC(=O)NC2=O)cc([N+](=O)[O-])c1O,9.2%,-59.3*,-27.7%,-17.2%,11.1%,-2.5%
NCC(=O)c1c[nH]c2ccccc12,.,.,.,0.4%,.,.
CCN(CC)c1ccc(/C=C2\SC(N)=NC2=O)cc1,13.3%,-0.7,-13.1%,15.4%,.,-4.9%
CC[N+]1(CC(=O)c2ccc(Cl)cc2)CCCCC1,.,.,.,-2.7%,.,.
O=C(/C=C/c1ccc(O)c(O)c1)OC1C[C@](O)(C(=O)O)C[C@@H](O)[C@H]1O (stereo partly drawn),-3.1%,.,.,.,-3.4%,.
C[N+]1(CC(=O)c2ccc(I)cc2)CCOCC1,.,.,.,17.7%,.,.
CCOc1ccccc1-c1nnc2n1N=C(c1c(OC)cccc1OC)CS2,-2.7%,.,.,.,-4.6%,2.8%
O=C(O)c1cccc(N2C(=O)c3cc([N+](=O)[O-])cc4cc([N+](=O)[O-])cc(c34)C2=O)c1,-44.9%,-73.1*,?,20µM*,.,-13.0%
O=C1NN(c2ccccc2)C(=O)/C1=C\c1ccc(-c2cc([N+](=O)[O-])ccc2O)o1,6.3%,-68.7*,-15.6%,?,28.2µM*,-6.4%
N=C1C=CC(=C(c2ccc(N)cc2)c2ccc(N)cc2)C=C1,-3.0%,-52.5*,.,-20.8%,-9.4%,.
CC(CC1C(C#N)=C(N)SC(N)=C1C#N)c1ccccc1 (stereo not drawn),0.5%,-66.6*,-4.3%,-6.0%,-9.1%,-2.8%
N#C/C(=C\c1ccc(O)c(O)c1)C(=O)NCCCCc1ccccc1,?,.,?,.,10µM*,?
COc1ccc2cnnc(SCC(=O)Nc3ccc(C(=O)O)cc3)c2c1OC,12.7%,-66.0*,-0.2%,-17.2%,-5.1%,2.3%
